The record followed here is PubChem BioAssay AID2551 (National Center for Advancing Translational Sciences (NCATS), 2010).

In all, about 310,000 compounds went through this assay and about 17,000 (5.5%) were called active. Not shown: some 11% with an inconclusive outcome. The call rests on the fitted dose curve; in most records, active means well fitted inhibition curve with a large enough effect; inconclusive means small, poorly fitted or top-dose-only effect, or effect the other way; inactive means no such curve, though single readings can be large or run the other way. The full list was thinned out, with actives kept by preference.
On the % scale 0 is the no-effect control and ±100 the full control effect; potency means the concentration at half of the fitted maximal effect.

Nuclear receptor ROR-gamma (Mus musculus), sequence (P51450 whole entry, looked up, the tested form may be a part): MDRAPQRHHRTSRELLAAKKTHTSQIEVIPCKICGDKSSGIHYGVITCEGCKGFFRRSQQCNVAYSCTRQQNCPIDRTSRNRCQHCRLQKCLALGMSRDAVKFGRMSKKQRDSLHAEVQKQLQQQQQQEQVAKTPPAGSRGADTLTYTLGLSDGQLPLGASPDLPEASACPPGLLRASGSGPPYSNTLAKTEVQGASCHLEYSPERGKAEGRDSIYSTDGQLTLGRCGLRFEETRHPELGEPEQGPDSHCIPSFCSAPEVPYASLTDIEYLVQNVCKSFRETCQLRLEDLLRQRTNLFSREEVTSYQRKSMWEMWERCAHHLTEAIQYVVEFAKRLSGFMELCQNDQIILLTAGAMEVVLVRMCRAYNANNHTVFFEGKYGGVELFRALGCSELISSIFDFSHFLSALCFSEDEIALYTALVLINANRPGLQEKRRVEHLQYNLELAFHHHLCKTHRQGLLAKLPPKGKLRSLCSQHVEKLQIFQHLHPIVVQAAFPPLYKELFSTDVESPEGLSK

This assay addresses Nuclear receptor ROR-gamma (Mus musculus) (UniProt P51450). The assay can be described thus: qHTS for inhibitors of ROR gamma transcriptional activity. Further: nearly all actives have a fitted effect of over 60% in size. The conditions noted are these: Drosophila S2 Gal4-RORgamma UAS-luciferase reporter, 20 h; series mostly up to 53.6 µM; activity change, negative = inhibition: at the top concentration. The method in brief: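 Read-out: Photinus luciferase luminescence; inhibitors lower reporter signal. Insect Schneider cells with Gal4-ROR gamma fusion under metallothionein promoter, UAS reporter; 700 uM final copper sulfate induction, 20 hr, ambient temperature.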
A general note: Quantitative high-throughput screening tests each substance at several concentrations.
As for `COc1ccccc1N1CCN(S(=O)(=O)c2ccc(Cl)cc2)CC1`, the “activity change, negative = inhibition” value is 38.5% (inactive).

Regarding `COc1ccc2nc(C)cc(Nc3cccc(C(=O)O)c3)c2c1`, the “activity change, negative = inhibition” value was 34.5% (inactive).

Take `CCOc1ccc2nc(Nc3nc4ccc(NC(C)=O)cc4s3)sc2c1`: the Potency was 3.16 µM (active).

For the compound `O=C(O)CCC(=O)NCc1ccc2[nH]c3c(c2c1)CCCC3`, the “activity change, negative = inhibition” value was -10.5% (inactive).

In the case of `COC(=O)c1sc(=S)n(-c2ccc(Cl)cc2)c1C`, the “activity change, negative = inhibition” value was 2.4% (inactive).

In the case of `CC(C)(C)NC(=O)CSc1nnc(NC(=O)CCc2ccccc2)s1`, the activity change, negative = inhibition is 5.59% [at 1.91 µM] (inactive).

As for `O=C(Cc1csc(Nc2nc(=S)[nH]c3ccccc23)n1)NCCCN1CCN(c2cccc(Cl)c2)CC1`, the Potency was 2.51 µM (active).

Regarding `O=[N+]([O-])c1cccc(/C([O-])=C(/C(=S)Nc2ccccc2F)[n+]2ccccc2)c1`, the Potency was 12.6 µM (active).

In the case of `Cc1ccc(Nc2nnc(SCc3ccccc3)s2)cc1`, the “activity change, negative = inhibition” value was 10.7% (inactive).

For `CC(=O)Nc1ccc(S(=O)(=O)Oc2ccc(/C=N/N=C3/NC(=O)C(CC(=O)O)S3)cc2)cc1` (stereo not drawn), the “activity change, negative = inhibition” value is -0.673% (inactive).

Regarding `COc1ccc(C2=NN(c3nc4ccccc4s3)C(=O)C2)cc1`, the Potency is 5.62 µM (active).

As for `N#Cc1ccc(C(=O)Nc2cccc3cccnc23)c(F)c1`, the “activity change, negative = inhibition” value was -2.31% (inactive).

On to `COc1ccc(NC(=O)NCCN2CCN(c3ccc(C)cc3)CC2)c(Cl)c1`, for which the “activity change, negative = inhibition” value was 4.43% (inactive).

As for `COc1ccccc1NC(=O)C1=C(C)Nc2ncnn2C1c1ccc(C)o1` (stereo not drawn), the “activity change, negative = inhibition” value is -5.98% (inactive).

As to `O=C(NC1CCCC1)C(=O)c1c[nH]c2ccccc12`, the “activity change, negative = inhibition” value is -36.6% (inactive).

Turning to `COc1cccc(CNn2cn[nH]c2=S)c1OCc1ccccc1`, the Potency is 2.51 µM (active).

`CCc1cc(-c2n[nH]c(=S)n2CC(C)C)cs1`: the Potency was 2.51 µM (active).

As to `O=C(Nc1ccccc1N1CCCCC1)c1cccc(F)c1`, the “activity change, negative = inhibition” value is -27.2% (inactive).

`O=c1c2ccccc2ncn1CCCCOc1ccccc1F`: the activity change, negative = inhibition was 12.9% [at 1.91 µM] (inactive).

Take `CCOC(=O)c1ccc(NC(=S)N2CCN(c3ccccn3)CC2)cc1`: the “activity change, negative = inhibition” value is 4.59% (inactive).

Turning to `Cc1cc(N2CCN(C)CC2)nc2ccc(NC(=S)N3CCOCC3)cc12`, the “activity change, negative = inhibition” value was 20.9% (inactive).

For `CC(C)CCN(C(=O)c1csnn1)C(C(=O)NC1CCCC1)c1ccccc1` (stereo not drawn), the “activity change, negative = inhibition” value was -6.52% (inactive).

For `CC(=O)CCC(=O)c1ccc2ccccc2c1`, the “activity change, negative = inhibition” value is 20.3% (inactive).

As to `O=S(=O)(Cc1cc(Cl)nc(-c2cccnc2)n1)c1ccccc1`, the “activity change, negative = inhibition” value was 23.2% (inactive).

With `CC(C)(c1ccccc1)c1ccc(OCCN2CCCC2)cc1`, the “activity change, negative = inhibition” value is -9.7% (inactive).

As to `C=CCOc1cccc(C2NC(=O)c3ccccc3O2)c1` (stereo not drawn), the “activity change, negative = inhibition” value was 6.76% (inactive).

With `O=C(Cc1c(Cl)cccc1Cl)NC1CC1`, the “activity change, negative = inhibition” value was 4.83% (inactive).

`Cc1ccc(OCc2n[nH]c(=S)n2-c2ccccc2)cc1`: the Potency is 0.708 µM (active).

Regarding `CCNC(=S)N(CCN(CC)CC)Cc1cc2cc3c(cc2[nH]c1=O)OCCO3`, the “activity change, negative = inhibition” value was 9.92% (inactive).

In the case of `COc1cc(SC)ccc1C(=O)Nc1nc(C)cs1`, the Potency is 1.26 µM (active).

Take `CC1=NN(/C(=N\c2nnc(C)s2)Nc2ccccc2)[C@H](c2ccc(C)cc2)S1`: the Potency is 8.91 µM (active).

In the case of `O=C(NCC1COc2ccccc2O1)C1(c2ccccc2)CCCC1` (stereo not drawn), the “activity change, negative = inhibition” value is 27.7% (inactive).

Take `CC(=O)c1c(C)oc2ccc(NS(=O)(=O)c3ccccc3)cc12`: the “activity change, negative = inhibition” value is 13.9% (inactive).

Consider `CCc1cccc(NC(=O)CCCN2C(=O)C(c3ccccc3)Oc3cccnc32)c1` (stereo not drawn), for which the “activity change, negative = inhibition” value is 18% (inactive).

With `COc1ccc(OC)c(C(O)c2nc3ccccc3n2C)c1` (stereo not drawn), the “activity change, negative = inhibition” value was 2.31% (inactive).

For `O=C(NCc1ccc(Cl)cc1)NCc1ccc(Cl)cc1`, the “activity change, negative = inhibition” value is -23.1% (inactive).

In the case of `O=C(Nn1cnc2ccccc2c1=O)c1ccccc1`, the “activity change, negative = inhibition” value is 12.3% (inactive).

As to `COCCCn1c(Cc2csc(Nc3cccc(Cl)c3)n2)nnc1SCC(=O)OC1CCCCC1`, the Potency was 11.2 µM (active).

As for `O=C(Nc1ccccc1-c1ccccc1)c1ccccc1[N+](=O)[O-]`, the “activity change, negative = inhibition” value is 10.8% (inactive).

With `COc1ccc(/C=C/c2c(-c3cccc(C)c3)oc3ccc(-c4ccc5c(c4)OCO5)cc23)cc1`, the “activity change, negative = inhibition” value was -3.64% (inactive).

With `CCOC(=O)c1csc(CCNC(=O)c2oc3c(Cl)cc(C)cc3c2C)n1`, the “activity change, negative = inhibition” value was 13.3% (inactive).

As to `CC(C)c1ccc2c([Si](C)(C)C)c3c(nc2c1)-c1cccc(=O)n1C3`, the “activity change, negative = inhibition” value is 1.99% (inactive).

With `Cc1ccc(S(=O)(=O)NNC(=O)/C=C/c2cccc(F)c2)cc1`, the “activity change, negative = inhibition” value is -0.345% (inactive).

On to `COCCCNC(=S)NCCNc1nc2cc(C)c(C)cc2cc1C#N`, for which the Potency was 15.8 µM (active).

`CCOC(=O)c1cccc(NC(=O)CCc2nnc3ccc(N4CCOCC4)nn23)c1`: the “activity change, negative = inhibition” value was -7.72% (inactive).

Take `COc1ccc(N2C(=O)C3CCCN3C2c2cccc(OC)c2)cc1` (stereo not drawn): the “activity change, negative = inhibition” value is 3.84% (inactive).

Consider `COc1ccc(N2CCN(C(=O)c3ccc(N4CCCCS4(=O)=O)cc3)CC2)cc1`, for which the “activity change, negative = inhibition” value is 29.1% (inactive).

Consider `Cc1ccc(N(Cc2cc(=O)[nH]c3ccccc23)C(=O)CCl)cc1`, for which the Potency is 15.8 µM (active).

`COc1ccccc1CN(C)C(=O)c1cc2ccccc2o1`: the “activity change, negative = inhibition” value was -5.26% (inactive).

Regarding `Cc1noc(NS(=O)(=O)c2ccc(N/C=C/C(=O)c3ccccc3)cc2)c1C`, the “activity change, negative = inhibition” value was 0% (inactive).

For `Cc1cc(N/N=C\c2ccc(Br)cc2)nc(-n2nc(C)cc2C)n1`, the Potency is 0.1 µM (active).

On to `COC(=O)[C@]1(S(=O)(=O)c2ccccc2)C[C@@H]2ON=C(c3ccc(OC)cc3)[C@@H]2C1`, for which the “activity change, negative = inhibition” value was 2.22% (inactive).

As for `CC1CCCC(C)N1CCCNC(=O)c1cc2c(=O)n(C)c3ccccc3c2n1C` (stereo not drawn), the “activity change, negative = inhibition” value was 2.79% (inactive).

For the compound `Cc1cc(F)ccc1NC(=S)NCCc1ccccc1`, the Potency was 5.62 µM (active).

As for `CC(=O)N(CCCN(C)C)c1nc2ccc(C)cc2s1`, the “activity change, negative = inhibition” value was 1.73% (inactive).

Take `CCc1cc(=O)oc2c(C)c(OCC(=O)NCCN3CCOCC3)ccc12`: the “activity change, negative = inhibition” value was -18% (inactive).

Take `CC(=O)N1CCC(C(=O)OCc2ccc(Cl)cc2)(c2ccccc2)CC1`: the “activity change, negative = inhibition” value was 12.7% (inactive).

As to `COc1ccc(NC(=O)C2CCN(S(=O)(=O)c3ccc4[nH]c(=O)oc4c3)CC2)c(OC)c1`, the “activity change, negative = inhibition” value is -10.7% (inactive).

For the compound `Cc1ccc(C(C)C)cc1OCC(=O)Nc1ccccc1N1CCCC1`, the “activity change, negative = inhibition” value was 2.35% (inactive).

For the compound `Cc1ccc(CN(CC(=O)NCC2CCCO2)S(=O)(=O)c2ccc(C)cc2)cc1` (stereo not drawn), the “activity change, negative = inhibition” value was -3.1% (inactive).

For `CCOC(=O)N1CCN(Cc2nc3cc(NC(=O)CC)ccc3n2CC)CC1`, the “activity change, negative = inhibition” value is -9.43% (inactive).

For `COc1ccccc1CNC(=O)C1CCN(S(=O)(=O)c2ccc3c(c2)CC(C)N3C(=O)C2CC2)CC1` (stereo not drawn), the “activity change, negative = inhibition” value was 14.5% (inactive).

`O=C(/C=C/c1ccccc1[N+](=O)[O-])OC1CCCCC1=O` (stereo not drawn): the “activity change, negative = inhibition” value is 27.5% (inactive).

For `O=C(Nc1ccccc1)/C(=C/c1ccc([N+](=O)[O-])cc1)NC(=O)c1ccccc1`, the “activity change, negative = inhibition” value was -5.91% (inactive).

For the compound `O=C(C[n+]1ccccc1)N/N=C/c1ccc(O)cc1`, the “activity change, negative = inhibition” value was 0.902% (inactive).

Regarding `Cc1ccc(S(=O)(=O)Oc2ccc(/C=N/NC(=O)c3ccncc3)cc2)cc1`, the “activity change, negative = inhibition” value was -16.7% (inactive).

With `CCn1c(C(O)c2cc(OC)ccc2OC)nc2ccccc21` (stereo not drawn), the “activity change, negative = inhibition” value is -4.76% (inactive).

`O=C(CC1CCCCC1)NCc1ccccc1`: the “activity change, negative = inhibition” value was -26.9% (inactive).
